According to PMC5700166:

Experiments:
Experiment in all cases: protein-binding microarray (PBM); PBM: ~300 nM protein, 6 mM HEPES pH 7.8, 80 mM KCl, 0.5 mM EDTA, 0.5 mM EGTA, 6% glycerol, 35 ng/ul poly-dIdC, 1% milk, 1 h, room temperature; Ap Aiptasia and Nv Nematostella (sea anemones) / Co Capsaspora / Aq Amphimedon (sponge) / Dm Drosophila / Hu human; RHD is the Rel homology domain; high values mean tight binding
Settings in all cases: dsDNA, one strand shown
GST-Ap-NF-kB RHD = target: T1, GST-Ap-NF-kB RHD (Exaiptasia pallida (Aiptasia), UniProt A0A913YAJ5 2-422)
T1 sequence: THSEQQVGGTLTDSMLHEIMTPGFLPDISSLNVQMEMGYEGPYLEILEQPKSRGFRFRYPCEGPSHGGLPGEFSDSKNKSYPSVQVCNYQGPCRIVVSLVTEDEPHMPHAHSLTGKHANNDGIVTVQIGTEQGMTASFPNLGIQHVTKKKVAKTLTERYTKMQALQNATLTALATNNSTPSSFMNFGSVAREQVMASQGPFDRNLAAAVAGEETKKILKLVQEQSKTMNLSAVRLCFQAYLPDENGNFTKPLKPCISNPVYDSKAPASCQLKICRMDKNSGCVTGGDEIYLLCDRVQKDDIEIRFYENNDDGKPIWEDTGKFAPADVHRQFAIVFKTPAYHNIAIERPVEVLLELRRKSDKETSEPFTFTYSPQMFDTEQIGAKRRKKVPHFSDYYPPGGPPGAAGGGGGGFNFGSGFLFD

[1] = target: T2, GST-Nv-NF-kB (Cys allele) (Nematostella vectensis, UniProt E5G601 2-411)
T2 sequence: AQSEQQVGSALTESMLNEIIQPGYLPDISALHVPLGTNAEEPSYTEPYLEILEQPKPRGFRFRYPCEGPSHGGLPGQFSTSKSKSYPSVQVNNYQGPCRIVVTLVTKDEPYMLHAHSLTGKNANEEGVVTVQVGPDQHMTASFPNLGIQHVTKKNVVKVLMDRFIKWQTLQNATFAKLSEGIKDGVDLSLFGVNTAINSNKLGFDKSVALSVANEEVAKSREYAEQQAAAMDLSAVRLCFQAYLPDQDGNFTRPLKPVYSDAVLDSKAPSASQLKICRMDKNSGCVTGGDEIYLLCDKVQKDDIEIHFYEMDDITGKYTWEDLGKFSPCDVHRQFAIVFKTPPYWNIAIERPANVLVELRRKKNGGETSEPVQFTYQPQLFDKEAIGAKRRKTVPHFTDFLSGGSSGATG

GST-Co-NF-kB = target: T3, GST-Co-NF-kB (Capsaspora owczarzaki, UniProt F1ARL5 200-546)
T3 sequence: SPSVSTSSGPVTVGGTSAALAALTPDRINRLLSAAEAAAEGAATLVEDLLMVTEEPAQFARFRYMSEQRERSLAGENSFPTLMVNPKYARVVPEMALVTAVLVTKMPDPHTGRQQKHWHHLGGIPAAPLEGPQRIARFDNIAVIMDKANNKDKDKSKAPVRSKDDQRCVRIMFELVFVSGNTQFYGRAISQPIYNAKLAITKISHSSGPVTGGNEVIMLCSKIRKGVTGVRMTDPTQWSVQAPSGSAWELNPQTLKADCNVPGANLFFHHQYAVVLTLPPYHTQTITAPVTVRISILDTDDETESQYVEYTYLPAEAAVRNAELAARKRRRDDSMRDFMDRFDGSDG

GST-Dm-Relish = target: T4, GST-Dm-Relish (Drosophila melanogaster, UniProt Q94527 99-473)
T4 sequence: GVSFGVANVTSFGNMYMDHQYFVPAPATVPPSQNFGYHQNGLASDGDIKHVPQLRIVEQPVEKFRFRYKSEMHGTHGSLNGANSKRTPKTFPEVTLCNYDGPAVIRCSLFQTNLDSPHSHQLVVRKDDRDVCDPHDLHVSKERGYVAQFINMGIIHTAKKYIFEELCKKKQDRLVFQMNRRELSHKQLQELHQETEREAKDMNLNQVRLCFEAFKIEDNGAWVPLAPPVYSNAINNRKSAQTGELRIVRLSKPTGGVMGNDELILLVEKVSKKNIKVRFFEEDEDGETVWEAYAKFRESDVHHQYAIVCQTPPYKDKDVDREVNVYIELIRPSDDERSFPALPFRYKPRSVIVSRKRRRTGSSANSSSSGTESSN

GST-Aq-NF-kB = target: T5, GST-Aq-NF-kB (Amphimedon queenslandica, UniProt A9Y5G7 2-389)
T5 sequence: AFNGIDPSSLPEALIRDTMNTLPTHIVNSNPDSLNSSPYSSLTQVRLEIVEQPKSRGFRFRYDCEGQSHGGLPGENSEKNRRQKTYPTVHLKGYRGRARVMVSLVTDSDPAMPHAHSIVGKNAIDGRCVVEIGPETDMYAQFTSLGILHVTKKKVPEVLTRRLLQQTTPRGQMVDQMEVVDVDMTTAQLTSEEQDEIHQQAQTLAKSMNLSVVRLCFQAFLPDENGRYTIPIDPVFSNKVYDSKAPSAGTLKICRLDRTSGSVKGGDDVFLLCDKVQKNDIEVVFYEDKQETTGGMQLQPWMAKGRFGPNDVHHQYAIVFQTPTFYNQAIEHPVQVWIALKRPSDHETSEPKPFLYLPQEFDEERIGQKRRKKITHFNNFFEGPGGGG

## CCGATTAACATCAATAAATACCCTGATGTTAATCGGGTCTTGATTCGCTTGACGCTGCTG
GST-Ap-NF-kB RHD
  binding signal: 3.73 z-score
[1]
  binding signal: 5.36 z-score
GST-Co-NF-kB
  binding signal: 2.51 z-score
GST-Dm-Relish
  binding signal: 4.58 z-score
GST-Aq-NF-kB
  binding signal: 4.69 z-score

## CCGATTAACATCACTGGGAATTCTGATGTTAATCGGGTCTTGATTCGCTTGACGCTGCTG
GST-Ap-NF-kB RHD
  binding signal: 3.23 z-score
[1]
  binding signal: 3.49 z-score
GST-Co-NF-kB
  binding signal: 3.79 z-score
GST-Dm-Relish
  binding signal: 3.32 z-score
GST-Aq-NF-kB
  binding signal: 2.67 z-score

## CCGATTAACATCAGGAATTCCCATGATGTTAATCGGGTCTTGATTCGCTTGACGCTGCTG
GST-Ap-NF-kB RHD
  binding signal: 6.4 z-score
[1]
  binding signal: 5.88 z-score
GST-Co-NF-kB
  binding signal: 4.61 z-score
GST-Dm-Relish
  binding signal: 7.97 z-score
GST-Aq-NF-kB
  binding signal: 7.09 z-score

## CCGATTAACATCACACCCCCCCCTGATGTTAATCGGGTCTTGATTCGCTTGACGCTGCTG
GST-Ap-NF-kB RHD
  binding signal: 4.42 z-score
[1]
  binding signal: 3.24 z-score
GST-Co-NF-kB
  binding signal: 5.16 z-score
GST-Dm-Relish
  binding signal: 4.99 z-score
GST-Aq-NF-kB
  binding signal: 4.16 z-score

## CCGATTAACATCAAATTCCCAGCTGATGTTAATCGGGTCTTGATTCGCTTGACGCTGCTG
GST-Ap-NF-kB RHD
  binding signal: 1.68 z-score
[1]
  binding signal: 3.6 z-score
GST-Co-NF-kB
  binding signal: 3.28 z-score
GST-Dm-Relish
  binding signal: 3.73 z-score
GST-Aq-NF-kB
  binding signal: 2.48 z-score

## CCGATTAACATCAGGGAACTACATGATGTTAATCGGGTCTTGATTCGCTTGACGCTGCTG
GST-Ap-NF-kB RHD
  binding signal: 1.52 z-score
[1]
  binding signal: 1.1 z-score
GST-Co-NF-kB
  binding signal: 1.62 z-score
GST-Dm-Relish
  binding signal: 8.31 z-score
GST-Aq-NF-kB
  binding signal: 2.44 z-score

## CCGATTAACATCACATTCTCCCCTGATGTTAATCGGGTCTTGATTCGCTTGACGCTGCTG
GST-Ap-NF-kB RHD
  binding signal: 4.7 z-score
[1]
  binding signal: 4.44 z-score
GST-Co-NF-kB
  binding signal: 6.71 z-score
GST-Dm-Relish
  binding signal: 1.55 z-score
GST-Aq-NF-kB
  binding signal: 3.34 z-score

## CCGATTAACATCAAGGTAATCCCTGATGTTAATCGGGTCTTGATTCGCTTGACGCTGCTG
GST-Ap-NF-kB RHD
  binding signal: 4.1 z-score
[1]
  binding signal: 2.08 z-score
GST-Co-NF-kB
  binding signal: 1.06 z-score
GST-Dm-Relish
  binding signal: 5.22 z-score
GST-Aq-NF-kB
  binding signal: 3.95 z-score

## CCGATTAACATCAAGGGAATCCCTGATGTTAATCGGGTCTTGATTCGCTTGACGCTGCTG
GST-Ap-NF-kB RHD
  binding signal: 6.73 z-score
[1]
  binding signal: 6.1 z-score
GST-Co-NF-kB
  binding signal: 2.83 z-score
GST-Dm-Relish
  binding signal: 9.2 z-score
GST-Aq-NF-kB
  binding signal: 6.63 z-score

## CCGATTAACATCAATATAGTCCCTGATGTTAATCGGGTCTTGATTCGCTTGACGCTGCTG
GST-Ap-NF-kB RHD
  binding signal: 5.51 z-score
[1]
  binding signal: 4.77 z-score
GST-Co-NF-kB
  binding signal: 1.15 z-score
GST-Dm-Relish
  binding signal: 1.16 z-score
GST-Aq-NF-kB
  binding signal: 3.69 z-score
